How the values were obtained:
Experiment in all cases: log2 ratio of Biotin-Ahx-Ub-VS probe labelling (fragment/DMSO); higher = less target engagement (more negative = stronger competition), active = hit call of the paper (q ≤ 0.05, log2 ratio ≤ -1)
Details in all cases: compound concentration: 200 uM; treatment time: 3 h
USP34 = USP34 (UniProt Q70CQ2)
Procedure, shortened: (§1)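 The table lists average log2 ratios of fragment over vehicle, from an unpaired t-test on global-median-normalised Spectronaut label-free quantities. Proteins with ≥2 unique peptides were used. Samples were HEK293T lysate (495 µg) treated in triplicate with fragment at 200 µM or vehicle for 3 h, then with Biotin-Ahx-Ub-VS (0.5 µM final) for 1 h, with labelled DUBs NeutrAvidin-enriched and run by diaPASEF LC-MS/MS.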

USP36 = target: T1, USP36 (UniProt Q9P275)
T1 sequence (whole entry): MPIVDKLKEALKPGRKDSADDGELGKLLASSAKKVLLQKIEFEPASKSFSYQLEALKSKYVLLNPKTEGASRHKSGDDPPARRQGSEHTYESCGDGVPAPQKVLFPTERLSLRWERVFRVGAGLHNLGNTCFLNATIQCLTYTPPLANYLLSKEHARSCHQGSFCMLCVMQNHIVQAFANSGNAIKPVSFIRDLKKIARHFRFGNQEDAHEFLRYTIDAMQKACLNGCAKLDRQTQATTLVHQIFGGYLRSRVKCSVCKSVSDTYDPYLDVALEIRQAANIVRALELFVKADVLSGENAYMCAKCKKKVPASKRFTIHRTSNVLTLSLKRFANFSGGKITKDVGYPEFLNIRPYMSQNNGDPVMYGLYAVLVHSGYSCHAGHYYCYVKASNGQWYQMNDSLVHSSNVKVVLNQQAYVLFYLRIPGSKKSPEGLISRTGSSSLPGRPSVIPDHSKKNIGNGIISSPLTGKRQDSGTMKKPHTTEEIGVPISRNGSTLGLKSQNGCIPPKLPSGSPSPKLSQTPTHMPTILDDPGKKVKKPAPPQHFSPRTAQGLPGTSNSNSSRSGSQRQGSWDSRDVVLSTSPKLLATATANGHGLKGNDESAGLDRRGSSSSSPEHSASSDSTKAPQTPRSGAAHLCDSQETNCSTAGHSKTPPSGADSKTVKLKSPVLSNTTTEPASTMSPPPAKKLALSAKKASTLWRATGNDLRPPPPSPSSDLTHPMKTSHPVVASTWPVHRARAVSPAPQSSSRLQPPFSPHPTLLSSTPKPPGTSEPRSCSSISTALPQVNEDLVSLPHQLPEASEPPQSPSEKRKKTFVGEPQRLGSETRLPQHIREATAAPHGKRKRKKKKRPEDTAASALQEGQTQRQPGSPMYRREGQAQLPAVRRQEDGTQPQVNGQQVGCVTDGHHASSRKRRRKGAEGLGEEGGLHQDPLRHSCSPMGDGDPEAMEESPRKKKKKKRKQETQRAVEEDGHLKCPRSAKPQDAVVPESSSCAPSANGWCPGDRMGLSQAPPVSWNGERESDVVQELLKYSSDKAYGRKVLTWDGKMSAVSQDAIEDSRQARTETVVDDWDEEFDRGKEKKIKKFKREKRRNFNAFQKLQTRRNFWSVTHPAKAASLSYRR
Procedure, shortened: as §1

USP38 = target: T2, USP38 (UniProt Q8NB14)
T2 sequence (whole entry): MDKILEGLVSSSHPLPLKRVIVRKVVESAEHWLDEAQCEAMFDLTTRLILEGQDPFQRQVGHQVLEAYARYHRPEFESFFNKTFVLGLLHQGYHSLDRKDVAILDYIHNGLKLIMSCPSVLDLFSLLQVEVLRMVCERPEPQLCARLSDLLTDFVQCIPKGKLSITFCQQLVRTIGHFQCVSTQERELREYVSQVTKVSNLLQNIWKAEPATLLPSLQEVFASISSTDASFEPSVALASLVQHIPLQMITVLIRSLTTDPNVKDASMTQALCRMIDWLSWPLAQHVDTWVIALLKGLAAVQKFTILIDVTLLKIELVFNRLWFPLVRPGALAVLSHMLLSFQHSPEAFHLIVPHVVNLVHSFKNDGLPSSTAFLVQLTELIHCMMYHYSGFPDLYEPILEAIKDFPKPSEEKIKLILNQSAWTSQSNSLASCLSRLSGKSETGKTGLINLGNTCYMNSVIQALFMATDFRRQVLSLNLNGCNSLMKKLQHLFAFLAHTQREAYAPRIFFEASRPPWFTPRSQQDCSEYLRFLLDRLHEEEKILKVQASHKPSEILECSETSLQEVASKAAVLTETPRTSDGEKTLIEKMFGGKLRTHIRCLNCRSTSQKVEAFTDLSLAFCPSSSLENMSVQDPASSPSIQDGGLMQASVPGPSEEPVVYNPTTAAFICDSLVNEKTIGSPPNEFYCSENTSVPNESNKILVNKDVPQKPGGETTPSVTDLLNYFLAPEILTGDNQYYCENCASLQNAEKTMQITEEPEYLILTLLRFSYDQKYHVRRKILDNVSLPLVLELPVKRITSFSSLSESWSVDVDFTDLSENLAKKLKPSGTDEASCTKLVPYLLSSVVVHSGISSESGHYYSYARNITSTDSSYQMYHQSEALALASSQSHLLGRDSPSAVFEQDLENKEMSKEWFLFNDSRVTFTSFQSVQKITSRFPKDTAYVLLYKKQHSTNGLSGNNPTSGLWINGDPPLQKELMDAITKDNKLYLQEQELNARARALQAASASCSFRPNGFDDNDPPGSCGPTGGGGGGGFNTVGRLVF
Procedure, shortened: as §1

USP39 = target: T3, USP39 (UniProt Q53GS9)
T3 sequence (whole entry): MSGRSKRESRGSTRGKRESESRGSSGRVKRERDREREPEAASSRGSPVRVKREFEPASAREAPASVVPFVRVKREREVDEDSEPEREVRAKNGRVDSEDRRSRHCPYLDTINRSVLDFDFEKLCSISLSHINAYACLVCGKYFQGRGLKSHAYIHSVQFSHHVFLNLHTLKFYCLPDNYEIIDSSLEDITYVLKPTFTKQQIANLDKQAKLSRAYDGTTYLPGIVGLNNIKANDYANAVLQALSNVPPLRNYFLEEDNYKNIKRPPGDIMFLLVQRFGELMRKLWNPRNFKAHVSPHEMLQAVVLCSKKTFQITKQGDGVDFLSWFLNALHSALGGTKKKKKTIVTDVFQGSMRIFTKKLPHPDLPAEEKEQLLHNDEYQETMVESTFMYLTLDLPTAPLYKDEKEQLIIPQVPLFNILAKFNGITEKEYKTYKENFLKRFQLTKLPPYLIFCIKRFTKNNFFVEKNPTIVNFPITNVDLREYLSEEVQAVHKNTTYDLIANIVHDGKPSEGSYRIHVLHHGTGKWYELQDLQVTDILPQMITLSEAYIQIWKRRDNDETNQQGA
Procedure, shortened: as §1

USP4 = target: T4, USP4 (UniProt Q13107)
T4 sequence (whole entry): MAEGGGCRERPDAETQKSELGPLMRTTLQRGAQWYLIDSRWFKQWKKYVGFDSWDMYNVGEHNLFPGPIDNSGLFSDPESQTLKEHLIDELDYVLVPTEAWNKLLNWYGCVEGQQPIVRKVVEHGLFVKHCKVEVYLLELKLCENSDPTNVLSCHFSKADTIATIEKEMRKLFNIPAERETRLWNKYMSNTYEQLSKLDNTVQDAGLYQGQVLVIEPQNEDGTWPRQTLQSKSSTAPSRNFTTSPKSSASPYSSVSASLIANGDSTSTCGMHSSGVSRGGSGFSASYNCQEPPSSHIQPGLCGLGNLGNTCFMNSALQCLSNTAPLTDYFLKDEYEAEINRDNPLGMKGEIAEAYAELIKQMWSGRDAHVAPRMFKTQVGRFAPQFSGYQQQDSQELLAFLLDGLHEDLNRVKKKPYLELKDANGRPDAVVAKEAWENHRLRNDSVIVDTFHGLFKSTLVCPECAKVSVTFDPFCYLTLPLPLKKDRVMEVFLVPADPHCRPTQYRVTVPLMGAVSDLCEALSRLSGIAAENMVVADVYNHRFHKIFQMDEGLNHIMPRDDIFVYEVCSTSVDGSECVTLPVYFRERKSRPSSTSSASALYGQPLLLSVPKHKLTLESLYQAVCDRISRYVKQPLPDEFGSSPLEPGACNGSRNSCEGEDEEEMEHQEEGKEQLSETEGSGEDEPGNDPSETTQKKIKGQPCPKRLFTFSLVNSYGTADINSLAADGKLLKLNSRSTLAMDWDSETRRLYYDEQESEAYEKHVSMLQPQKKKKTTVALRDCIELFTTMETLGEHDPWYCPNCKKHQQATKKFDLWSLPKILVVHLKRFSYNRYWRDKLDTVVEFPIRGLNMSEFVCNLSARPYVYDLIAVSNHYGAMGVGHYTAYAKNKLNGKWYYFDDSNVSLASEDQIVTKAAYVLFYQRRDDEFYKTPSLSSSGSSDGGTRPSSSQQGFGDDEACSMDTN
Procedure, shortened: as §1

Measured: log2 ratio of Biotin-Ahx-Ub-VS probe labelling

USP34, sequence (Q70CQ2 whole entry, the tested form may be a part): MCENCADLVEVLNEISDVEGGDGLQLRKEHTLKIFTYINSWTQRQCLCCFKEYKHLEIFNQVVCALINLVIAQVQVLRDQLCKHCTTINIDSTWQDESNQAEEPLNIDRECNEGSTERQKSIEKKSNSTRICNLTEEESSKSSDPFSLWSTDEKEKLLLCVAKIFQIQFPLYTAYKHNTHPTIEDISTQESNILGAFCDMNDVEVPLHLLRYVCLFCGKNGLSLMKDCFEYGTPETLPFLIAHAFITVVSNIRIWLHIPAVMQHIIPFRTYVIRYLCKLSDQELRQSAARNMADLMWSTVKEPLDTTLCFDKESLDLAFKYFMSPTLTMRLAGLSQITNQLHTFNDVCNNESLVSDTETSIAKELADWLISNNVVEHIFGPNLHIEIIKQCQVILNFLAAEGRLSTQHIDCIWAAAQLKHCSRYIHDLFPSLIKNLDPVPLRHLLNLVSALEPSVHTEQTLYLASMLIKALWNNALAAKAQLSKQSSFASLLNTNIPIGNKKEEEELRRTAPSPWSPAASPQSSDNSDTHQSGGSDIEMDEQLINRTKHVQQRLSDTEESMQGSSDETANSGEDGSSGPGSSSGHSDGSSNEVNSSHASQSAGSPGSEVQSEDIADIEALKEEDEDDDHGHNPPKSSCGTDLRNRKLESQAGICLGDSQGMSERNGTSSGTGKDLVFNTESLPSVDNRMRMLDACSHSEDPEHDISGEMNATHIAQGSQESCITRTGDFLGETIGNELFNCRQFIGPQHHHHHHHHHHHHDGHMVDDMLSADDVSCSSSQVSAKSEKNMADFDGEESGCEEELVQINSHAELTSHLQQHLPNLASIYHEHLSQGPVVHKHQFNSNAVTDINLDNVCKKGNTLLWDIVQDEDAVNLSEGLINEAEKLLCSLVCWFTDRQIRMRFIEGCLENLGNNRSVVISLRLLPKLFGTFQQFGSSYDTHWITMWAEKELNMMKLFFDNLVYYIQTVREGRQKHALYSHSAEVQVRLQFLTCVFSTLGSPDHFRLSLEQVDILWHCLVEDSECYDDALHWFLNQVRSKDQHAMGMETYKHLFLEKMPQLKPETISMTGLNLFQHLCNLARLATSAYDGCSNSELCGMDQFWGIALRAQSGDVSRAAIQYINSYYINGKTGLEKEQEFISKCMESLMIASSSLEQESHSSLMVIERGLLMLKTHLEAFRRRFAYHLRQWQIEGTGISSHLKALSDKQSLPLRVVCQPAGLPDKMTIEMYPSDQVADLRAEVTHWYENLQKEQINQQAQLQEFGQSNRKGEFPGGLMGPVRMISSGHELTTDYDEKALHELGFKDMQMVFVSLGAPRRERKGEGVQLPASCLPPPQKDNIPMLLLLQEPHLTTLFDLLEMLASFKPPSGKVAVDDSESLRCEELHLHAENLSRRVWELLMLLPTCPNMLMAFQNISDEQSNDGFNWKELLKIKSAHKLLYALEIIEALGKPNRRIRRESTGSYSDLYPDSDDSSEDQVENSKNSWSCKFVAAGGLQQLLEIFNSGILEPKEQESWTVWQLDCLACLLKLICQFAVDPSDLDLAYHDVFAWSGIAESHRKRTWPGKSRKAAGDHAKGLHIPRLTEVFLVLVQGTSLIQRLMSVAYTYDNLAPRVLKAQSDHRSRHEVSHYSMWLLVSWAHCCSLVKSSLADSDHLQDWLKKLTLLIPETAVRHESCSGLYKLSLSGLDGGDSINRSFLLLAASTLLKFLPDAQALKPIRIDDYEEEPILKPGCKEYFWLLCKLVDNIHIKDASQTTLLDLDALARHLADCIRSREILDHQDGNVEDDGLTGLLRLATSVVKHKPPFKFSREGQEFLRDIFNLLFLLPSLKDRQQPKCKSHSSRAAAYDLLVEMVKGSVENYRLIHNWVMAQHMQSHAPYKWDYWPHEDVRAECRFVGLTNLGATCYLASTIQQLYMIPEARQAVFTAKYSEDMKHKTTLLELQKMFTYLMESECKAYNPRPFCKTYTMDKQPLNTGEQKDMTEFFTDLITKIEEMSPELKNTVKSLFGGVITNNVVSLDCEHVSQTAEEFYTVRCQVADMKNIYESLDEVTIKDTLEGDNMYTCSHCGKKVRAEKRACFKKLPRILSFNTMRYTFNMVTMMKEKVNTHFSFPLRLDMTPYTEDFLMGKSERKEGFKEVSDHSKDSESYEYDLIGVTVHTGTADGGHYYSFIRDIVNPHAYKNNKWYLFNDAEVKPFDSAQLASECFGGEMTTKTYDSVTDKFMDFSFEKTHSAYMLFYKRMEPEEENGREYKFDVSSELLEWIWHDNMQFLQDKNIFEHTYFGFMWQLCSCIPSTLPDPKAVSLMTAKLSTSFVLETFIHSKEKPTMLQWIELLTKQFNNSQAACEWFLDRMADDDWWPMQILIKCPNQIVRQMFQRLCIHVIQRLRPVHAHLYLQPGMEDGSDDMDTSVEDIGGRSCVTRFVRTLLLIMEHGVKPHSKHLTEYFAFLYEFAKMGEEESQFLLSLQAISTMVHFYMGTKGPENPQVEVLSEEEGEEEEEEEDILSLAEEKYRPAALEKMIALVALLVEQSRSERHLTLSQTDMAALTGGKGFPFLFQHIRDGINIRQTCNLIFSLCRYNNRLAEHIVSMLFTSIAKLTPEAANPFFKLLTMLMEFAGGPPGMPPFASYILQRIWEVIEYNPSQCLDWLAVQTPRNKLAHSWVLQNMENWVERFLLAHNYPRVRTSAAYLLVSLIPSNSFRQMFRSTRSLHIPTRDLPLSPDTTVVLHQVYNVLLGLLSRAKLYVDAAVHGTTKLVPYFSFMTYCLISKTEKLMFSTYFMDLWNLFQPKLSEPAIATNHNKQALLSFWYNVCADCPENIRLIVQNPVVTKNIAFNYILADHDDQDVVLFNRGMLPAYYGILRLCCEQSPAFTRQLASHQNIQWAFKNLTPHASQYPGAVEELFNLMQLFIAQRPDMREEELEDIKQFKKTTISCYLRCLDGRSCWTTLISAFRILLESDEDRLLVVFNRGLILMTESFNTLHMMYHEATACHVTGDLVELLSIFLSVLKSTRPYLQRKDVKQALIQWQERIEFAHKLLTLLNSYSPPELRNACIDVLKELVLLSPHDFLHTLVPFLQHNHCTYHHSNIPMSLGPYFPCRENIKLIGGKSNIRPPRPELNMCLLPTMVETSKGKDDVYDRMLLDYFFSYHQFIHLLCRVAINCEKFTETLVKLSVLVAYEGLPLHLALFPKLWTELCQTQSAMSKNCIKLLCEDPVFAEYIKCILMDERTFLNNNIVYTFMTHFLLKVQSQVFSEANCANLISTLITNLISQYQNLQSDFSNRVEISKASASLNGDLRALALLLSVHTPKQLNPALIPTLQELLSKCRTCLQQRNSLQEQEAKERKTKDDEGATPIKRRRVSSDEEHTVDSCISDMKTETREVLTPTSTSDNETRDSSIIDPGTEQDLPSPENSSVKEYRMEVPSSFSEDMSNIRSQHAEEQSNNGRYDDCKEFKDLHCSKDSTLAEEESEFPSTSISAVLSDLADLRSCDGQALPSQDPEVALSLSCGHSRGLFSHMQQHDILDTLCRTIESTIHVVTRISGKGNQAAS

O=C(CCl)N1CCCN(C(=O)c2ccc(Cl)cc2)CC1
inactive: USP34 -0.425 | USP36 0.0741 | USP38 -0.22 | USP39 -0.317 | USP4 -0.259

Source: the supplement of paper PMC11732987, “Enantioselective OTUD7B fragment discovery through chemoproteomics screening and high-throughput optimisation” (Communications Chemistry, 2025)
